PubChem BioAssay AID2380 (Sanford-Burnham Center for Chemical Genomics, 2010)
The whole screen tested about 330,000 compounds, of which about 960 (0.29%) were called active. This excerpt belongs to a sample that is enriched for actives. Unmarked numbers belong to inactive results.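 How the source made its calls: active means compounds whose signal lies at least 3.5 SD above the mean of all wells on their plate; inactive means the rest.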

Test: inducers of MIN6 beta-cell proliferation, primary screen, ATP luminescence, uHTS (AID 2380);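 further: 0% = DMSO-treated cells in low-serum medium and 100% = 10% serum control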
Details: MIN6 cells proliferation, ATPlite luminescence, 48 h; at 10 µM; hits give high values; 100% = growth in 10% serum; cells starved in 0.2% serum

| Compound | proliferation |
| --- | --- |
| CC(C)(C)C1CCC(OC(=O)CCC(=O)Nc2ccccc2)CC1 (centres undefined) | 0% |
| COC(=O)COc1ccc(S(=O)(=O)N2CCOCC2)cc1 | -2.03% |
| COc1ccc(Cl)cc1S(=O)(=O)Nc1cccc(C(=O)O)c1 | -0.59% |
| COc1cccc(CNC(=O)CCC2CCCN(C(=O)c3ccc(F)c(Cl)c3)C2)c1 (centres undefined) | -1.84% |
| O=C1NC(c2ccc(-c3ccccc3[N+](=O)[O-])o2)C(C(=O)c2ccc(Cl)cc2)C(O)(C(F)(F)F)N1 (centres undefined) | -2.76% |
| C=CCn1c(=O)c(C(=O)NCc2ccc3c(c2)OCO3)c(O)c2ccccc21 | -5.37% |
| C=CCOC(=O)C1=C(C)OC(N)=C(C#N)C1c1ccc(F)cc1 (centres undefined) | -0.46% |
| CCCCNC(=O)OCCSCCS(=O)(=O)c1ccc(Cl)cc1 | -0.91% |
| COC(C(=O)NCc1ccccc1C)c1ccccc1 (centres undefined) | -1.34% |
| Cc1cccc(CN2CCC(n3nccc3NC(=O)c3ccccc3C)CC2)n1 | 0.34% |
| CCc1ccc(S(=O)(=O)NCC(O)COc2ccc(OC)cc2)cc1 (centres undefined) | 1.69% |
| Cc1cc(=O)oc2cc(OCC3CC(c4ccccc4Cl)=NO3)ccc12 (centres undefined) | -5.28% |
| NC(=O)c1nsc(C(=O)N(CCCN2CCOCC2)C(C(=O)NC2CCCCC2)c2ccc(Cl)cc2)c1N (centres undefined) | 0% |
| COc1ccccc1N=C(C)C1=C(O)COC1=O | -1.39% |
| COc1ccc(OC)c(NC(=O)CC(Cc2ccccc2OC)C(=O)O)c1 (centres undefined) | -2.33% |
| CCOC(=O)C1=C(CC)OC(N)=C(C#N)C1c1ccc(F)cc1F (centres undefined) | 9.9% (active) |
| COCCNc1nc(-c2ccccc2)nc2c1oc1ccccc12 | 6.28% (active) |
| CC1Cn2c(nnc2-c2cccs2)S1 (centres undefined) | -1.85% |
| COc1ccc(S(=O)(=O)N2CCC(C(=O)NCc3ccco3)CC2)cc1C | -0.27% |
| CN=C1SC(C(=O)O)CC(=O)N1C (centres undefined) | -0.72% |
| COCCN(C(=O)CCC(=O)Nc1nccs1)C(C(=O)NC(C)(C)C)c1ccc(Cl)cc1 (centres undefined) | 5.62% |
| CCOC(=O)C1=C(C)OC(N)=C(C#N)C1c1cncc(-c2ccc(F)cc2)c1 (centres undefined) | -3.32% |
| CCCOc1ccc(NC(=O)CC2C(=O)N(C)C(=S)N2Cc2ccc3c(c2)OCO3)cc1 (centres undefined) | 0% |

| Compound | proliferation |
| --- | --- |
| COc1cc(/C=C/CO)cc(OC)c1O[C@@H]1O[C@H](CO)[C@@H](O)[C@H](O)[C@H]1O | -0.51% |
| O=C(c1ccco1)N1CCN(C(=O)c2ccc(COc3ccc(F)cc3)o2)CC1 | 6.29% |
| CC1(C)Cc2c(sc(NC(=O)C(=O)NCC3CCCO3)c2C(=O)O)CO1 (centres undefined) | -1.4% |
| Cc1cc(NC(=O)CSc2nc3ccccc3n2CC(C)C)no1 | 7.98% (active) |
| Cc1c(C(=O)NCCN(C)C)oc2ccc(S(=O)(=O)N3CCCC3)cc12 | 0% |
| O=C(O)CC(SCC(=O)Nc1ccc(Br)cc1)C(=O)O (centres undefined) | -0.34% |
| COCCCNC(=O)Cn1c(=O)n(Cc2ccccc2Cl)c(=O)c2cc(OC)c(OC)cc21 | -2.84% |
| Cc1cccn2c(=O)c3cc(C(=O)NCCN4CCOCC4)c(=N)n(Cc4cccnc4)c3nc12 | -6.51% |
| O=C(CN1CCN(c2ccc(F)cc2)CC1)Nc1cccc(C(F)(F)F)c1 | -3.27% |
| COc1ccc(CNC(=O)C(C)n2nc(C)c3c(C)n(-c4ccccc4)nc3c2=O)c(OC)c1 (centres undefined) | 0.39% |
| C/C(Cl)=C\Cn1c(Nc2cccc(C)c2)nc2c1c(=O)n(C)c(=O)n2C | -1.44% |
| CCCn1c(C)cc(/C=C(\C#N)C(=O)OCC(=O)Nc2cc(OC)c(OC)c(OC)c2)c1C | -0.86% |
| CC1(C)C2CC=C(/C=N/NC(=O)C3CC3)C1C2 (centres undefined) | 7.56% (active) |
| Cc1cc(C)c(S(=O)(=O)NCC2CCC(C(=O)NCc3ccc4c(c3)OCO4)CC2)c(C)c1 (centres undefined) | -1.16% |
| CO/N=C/CC(=O)c1ccc(OC)cc1 | -1.22% |
| CC(C)C(=O)Nc1c2c(nn1-c1ccccc1)CSC2 | 0.9% |
| OCc1ccc(-c2ccccc2)c(-c2ccccc2)c1 | -3.43% |
| COc1ccc2c(c1)C(=C(C#N)C#N)C(=O)N2CCc1ccccc1 | -3.84% |
| CCOC(=O)N1CCN(C(=O)c2ccc3nc4cc(Cl)ccc4c(=O)n3c2)CC1 | -2.76% |
| COc1cccc(CNC(=O)CCC2CCCN(C(=O)c3ccoc3C)C2)c1 (centres undefined) | 12.3% (active) |
| CCOC(=O)N1CCN(C(=O)c2cn(C)c3ccc(S(=O)(=O)N4CCCC4)cc3c2=O)CC1 | -0.22% |
| COc1ccc(-c2nnn(Cc3nc(N)nc(N4CCCCC4)n3)n2)cc1 | 8.76% (active) |
| Cc1ccc(S(=O)(=O)N2CCN(C)CC2)cc1C(=O)NC1CCCCC1 | -0.96% |

| Compound | proliferation |
| --- | --- |
| C[C@@H](Nc1nc(-c2ccccc2)nc2c1oc1ccccc12)C(=O)O | -1.21% |
| O=[N+]([O-])c1ccc2c(c1)C(O)n1nc(-c3ccccc3)nc1S2 (centres undefined) | -0.32% |
| CC(=O)Nc1ccc(/C(C)=N/NC(=O)CN(c2ccccc2Br)S(C)(=O)=O)cc1 | 0% |
| O=[N+]([O-])c1ccc2c(c1)C(N1CCOCC1)/C(=C/C1(O)CCCCC1)O2 (centres undefined) | -1.4% |
| Cc1ccc(S(=O)(=O)N2CCN(C(=O)c3ccccc3-c3nc4ccccc4s3)CC2)c(C)c1 | -1.73% |
| CN1CCN(c2ccc(CNS(=O)(=O)c3cccc(F)c3)cc2)CC1 | -0.97% |
| Cc1cccc(NS(=O)(=O)c2cccc(C(=O)NNC(=O)c3ccccc3O)c2)c1 | 1.68% |
| COc1ccc(C(=O)CCC(=O)Nc2ccc(Cl)cc2)cc1 | -2.97% |
| Cc1ccc(O)c(NC(=O)c2cc(-c3ccco3)on2)c1 | -1.09% |
| O=C(Nn1c(-c2ccc(Cl)cc2)nc2ccccc2c1=O)c1cccnc1Cl | -0.79% |
| CCCCOC(=O)Nc1sc2nc(C)cc(C)c2c1-n1cccc1 | 0.21% |
| COc1cccc(CNC(=O)CCC2CCCN(C(=O)c3cc(C)[nH]n3)C2)c1 (centres undefined) | 0.78% |
| CC(NC(=O)C1CCCN(S(=O)(=O)c2ccc(-n3cnnn3)cc2)C1)c1ccc(F)cc1 (centres undefined) | -0.52% |
| O=S(=O)(Cc1nnnn1-c1ccccc1)c1ccccc1 | -0.06% |
| O=C(/C=C/Nc1ccccc1)c1cnc(-c2ccccc2)s1 | -1.21% |
| O=C1c2ccccc2S(=O)(=O)c2cc(N3CCN(c4ccccn4)CC3)ccc21 | 12.1% (active) |
| CC(=O)OC(C(=O)NC1CCCCC1)c1ccccc1 (centres undefined) | 5.32% (active) |
| Cc1ccc(-n2c(SCC(=O)N/N=C/C=C/c3ccccc3[N+](=O)[O-])nc3ccccc3c2=O)cc1 | -2.84% |
| COc1ccc(/C=C2\CCCC3C2=NN(C(=O)c2scnc2C)C3c2ccc(OC)cc2)cc1 (centres undefined) | -5.85% |
| Cc1ccc(C(=O)Nc2ccc(NC(=O)c3cccs3)cc2)c(C)c1 | 0% (active) |
| COC(=O)c1ccc(CN2CCN(CCCc3ccccc3)C(CCO)C2)cc1 (centres undefined) | -3.99% |
| Cc1cc(NC(=O)c2ccco2)c(=O)n(Cc2c(F)cccc2Cl)c1 | 6.29% (active) |
| CN1CCN(C2Cc3ccc(Cl)cc3Sc3ccc(F)cc32)CC1 (centres undefined) | -4.32% |

| Compound | proliferation |
| --- | --- |
| CCOc1ccc(NC(=O)Nc2cc(C)ccc2OC)cc1 | -2.89% |
| O=C(Cc1c(F)cccc1Cl)N1CCN(C(=O)c2ccco2)CC1 | -0.41% |
| CC(N)C12CC3CC(CC(O)(C3)C1)C2 (centres undefined) | -0.37% |
| COc1ccc(-n2nnnc2CNC(=O)c2ccc3ccccc3c2)cc1 | -1.98% |
| N#CCc1ccc(NC(=O)c2ccccc2C(=O)Nc2ccc(CC#N)cc2)cc1 | -4.24% |
| Cc1ccccc1NC(=S)NNC(=O)c1cccc(Br)c1 | 13.8% (active) |
| CCn1c(=O)n(CC)c2cc(N3CCCC3)c(NC(=O)c3ccccc3Br)cc21 | 13.7% (active) |
| Cc1ccc(NC(=O)c2cccs2)cc1S(=O)(=O)N(C)C | 0.43% |
| CCOc1ccc(-n2c(SCC(=O)Nc3cc(C(=O)O)ccc3Cl)nc3ccccc3c2=O)cc1 | -1.58% |
| Cc1ccc(OCC(=O)Nc2ccc(NC(=O)c3cccs3)cc2)c(C)c1 | 0% |
| COc1ccc(/C=N/NC(=O)C2CC2)c(OC)c1OC | 0.51% |
| c1ccc(C[C@H]2CNCCN2CCC23CC4CC(CC(C4)C2)C3)cc1 | -8% |
| FC(F)(F)c1cccc(NC(=S)Nc2cccc(Cl)c2)c1 | -6.83% |
| CCOc1ccc(C(=O)Nc2ccc(CN3CCOCC3)cc2)cc1Cl | -1.37% |
| O=C(CC1CCCCC1)NCc1ccc(F)cc1 | -3.62% |
| Cc1ccc(NC(=O)COC(=O)CNC(=O)c2ccc(Cl)cc2Cl)cc1S(=O)(=O)N1CCOCC1 | -0.42% |
| COc1cc2c(cc1OC)C(C(=O)NCc1ccco1)C1c3ccccc3CCN1C2=O (centres undefined) | 9.44% (active) |
| Cc1ccc(C(=O)NC(=S)Nc2ccc(N3CCOCC3)cc2)cc1 | -3.24% |
| Cc1ccc2c(c1)N(S(=O)(=O)c1cc(-c3cc(C)no3)ccc1C)CCO2 | -6.66% |
| COC(=O)c1cc(C(=O)NC(C)C2CC3CCC2C3)cc([N+](=O)[O-])c1 (centres undefined) | 0% |
